Active and inactive are the calls of the source. The calls were made as follows: active = hit-call score of the fitted dose curve at least 0.9, where 1 is the maximum; inactive = score below 0.9.

One assay is described as follows: ATG_CMV_CIS: Attagene CIS-FACTORIAL HepG2 Assay for human CMV (Internal Marker) (AID 2282928).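 Also: endpoint acts as a background internal control marker rather than a target.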 To be noted: HepG2 CMV promoter reporter, transcription factor profiling; actives raise or lower the signal. The method in brief:
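Cell system: HepG2, transiently transfected multiple reporter units under cis promoters. Exposure: 24 h. Detection: RT-PCR, FAM labeling, HpaI digestion, capillary electrophoresis. Analysis: bidirectional, DMSO baseline.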
Consider `CCC(Cc1c(I)cc(I)c(N)c1I)C(=O)O` (centres undefined), for which the AC50 was 62.6 µM (active).
Regarding `C=C(C)CCCC`, the compound was called inactive.
On the same count and under the same terms, for `OCC(F)(F)C(F)(F)C(F)(F)C(F)(F)C(F)(F)C(F)(F)CO` the value was “inactive”; for `C[C@]12CC[C@H]3C(=CCc4cc(O)ccc43)[C@@H]1CCC2=O`, “inactive”.
`Oc1ccc(C2(c3ccc(O)c(C4CCCCC4)c3)CCCCC2)cc1C1CCCCC1`: the AC50 is 8.9 µM (active).
As to `O=C(O)CCC(F)(F)C(F)(F)C(F)(F)C(F)(F)C(F)(F)C(F)(F)C(F)(F)F`, the compound was classed as inactive.
On the same count and under the same terms, for `NCC(F)(F)C(F)(F)C(F)(F)C(F)(F)C(F)(F)C(F)(F)F` the value was “inactive”; for `CC(C)C(=O)OCc1ccccc1`, “inactive”; for `CO[Si](C)(CCC(F)(F)C(F)(F)C(F)(F)C(F)(F)C(F)(F)C(F)(F)F)OC`, “inactive”.
The same measure, in the same setting: then `C[Si](C)O[Si](C)C`, with “inactive”; and `Cc1cnccn1`, with “inactive”; and `NCC(F)(F)C(F)(F)C(F)(F)C(F)(F)C(F)(F)C(F)(F)C(F)(F)C(F)(F)F`, with “inactive”.
Still for that read-out and setting: then `CN(C)C(C)(C)CO`, with “inactive”; and `CCCCCCCCCCCCC[N+](C)(C)Cc1ccccc1`, with “inactive”; and `OCCCc1cccnc1`, with “inactive”.
On to `Cc1cc(C)c(O)c(C(C)(C)C)c1`, for which the AC50 was 100 µM (active).
`CCC(=O)OC(C)c1ccccc1` (centres undefined): the compound was classed as inactive.
On the same count and under the same terms, then `COc1ccccc1C=O`, with “inactive”.
On the same count and under the same terms, then `CCCCCCCCCCCC(=O)Cl`, with “inactive”.
For the compound `CCN=C1C=CC(=C(c2ccc(N(CC)CC)cc2)c2ccc(N(CC)CC)cc2)c2ccccc21`, the AC50 is 0.905 µM (active).
As for `NC(=O)C(F)(F)C(F)(F)C(F)(F)F`, the compound was classed as inactive.
Same read-out and setting: for `CC(C)CC=C(C=O)c1ccccc1` the value was “inactive”.
Same read-out and setting: then `F[Si-2](F)(F)(F)(F)F`, with “inactive”; and `NC(=O)C(F)(F)C(F)(F)C(F)(F)C(F)F`, with “inactive”.
For the compound `O=C(O)C(F)(F)OC(F)(F)C(F)(F)OC(F)(F)C(F)(F)OC(F)(F)F`, the AC50 is 66.5 µM (active).
On to `CCCCCCCCCCCCCC[P+](CCCC)(CCCC)CCCC`, for which the outcome was inactive.
Still for that read-out and setting: for `C=CCOC(=O)CC(C)C` the value was “inactive”.
The same measure, in the same setting: for `O=C=Nc1cccc2c(N=C=O)cccc12` the value was “inactive”.
For `CC(O)C#CC(C)O` (centres undefined), the AC50 was 176 µM (active).

Another assay is described as follows: ATG_DR4_LXR_CIS: Attagene CIS-FACTORIAL HepG2 Assay for human Liver X Receptor (LXR), DR4 submotif (AID 2282929). To be noted: HepG2 Attagene DR4 cis-reporter, mRNA transcription; actives raise or lower the signal. The method in brief: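 Measures endogenous transcription factor activity via a DR4-driven reporter transcript in human HepG2 cells. Compounds incubated 24 h; mRNA quantified by RT-PCR and capillary electrophoresis, analysed as gain or loss of signal versus DMSO.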
`C=C(C)CCCC`: the outcome was inactive.
On to `OCC(F)(F)C(F)(F)C(F)(F)C(F)(F)C(F)(F)C(F)(F)CO`, for which the call was inactive.
The same measure, in the same setting: for `C[C@]12CC[C@H]3C(=CCc4cc(O)ccc43)[C@@H]1CCC2=O` the value was “inactive”; for `O=C(O)CCC(F)(F)C(F)(F)C(F)(F)C(F)(F)C(F)(F)C(F)(F)C(F)(F)F`, “inactive”.
Still for that read-out and setting: for `NCC(F)(F)C(F)(F)C(F)(F)C(F)(F)C(F)(F)C(F)(F)F` the value was “inactive”; for `CC(C)C(=O)OCc1ccccc1`, “inactive”; for `CO[Si](C)(CCC(F)(F)C(F)(F)C(F)(F)C(F)(F)C(F)(F)C(F)(F)F)OC`, “inactive”.
Turning to `FC(F)(F)C(F)(F)C(F)(F)C(F)(F)C(F)(F)C(F)(F)C(F)(F)CCI`, the compound was classed as inactive.
On the same count and under the same terms, for `C[Si](C)O[Si](C)C` the value was “inactive”; for `Cc1cnccn1`, “inactive”.
Still for that read-out and setting: for `NCC(F)(F)C(F)(F)C(F)(F)C(F)(F)C(F)(F)C(F)(F)C(F)(F)C(F)(F)F` the value was “inactive”; for `OCC(F)(F)C(F)(F)C(F)(F)CO`, “inactive”.
Still for that read-out and setting: for `CN(C)C(C)(C)CO` the value was “inactive”; for `Nc1cc([N+](=O)[O-])cc(Cl)c1O`, “inactive”.
As for `OCCCc1cccnc1`, the call was inactive.
Turning to `O=C(Cl)C(F)(F)C(F)(F)C(F)(F)C(F)(F)C(F)(F)C(F)(F)C(F)(F)F`, the compound was classed as inactive.
For the compound `CCCCCCCCCCCC(=O)Cl`, the AC50 is 163 µM (active).
On the same count and under the same terms, for `CC(C)CC=C(C=O)c1ccccc1` the value was 84.9 µM (active).
Regarding `OCC(F)(F)C(F)(F)C(F)(F)C(F)(F)C(F)(F)C(F)(F)C(F)(F)C(F)(F)CO`, the result was inactive.
Still for that read-out and setting: for `F[Si-2](F)(F)(F)(F)F` the value was “inactive”; for `NC(=O)C(F)(F)C(F)(F)C(F)(F)C(F)F`, “inactive”; for `O=C(O)C(F)(F)OC(F)(F)C(F)(F)OC(F)(F)C(F)(F)OC(F)(F)F`, “inactive”.
The same measure, in the same setting: then `C=CCOC(=O)CC(C)C`, with “inactive”.
Regarding `CC(O)C#CC(C)O` (centres undefined), the AC50 is 64.9 µM (active).
On to `CCOCN(C(=O)CS(=O)(=O)O)c1c(C)cccc1CC`, for which the result was inactive.

For the origin of these results see PubChem BioAssay (EPA / NIEHS).
